Measured potencies and affinities stand elsewhere. Activity calls are given as the source filed them.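 Rule for the calls: active = compounds lowering HDL dye uptake whose fitted half-effect dose is at most twice the top valid dose; inconclusive = flat curve with moderate signal loss, or poor fit; inactive = the rest.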
Target: Scavenger receptor class B member 1 (Mus musculus) (UniProt Q61009)
Test: mouse SR-BI DiI-HDL transfer blockers – ldlA[mSR-BI] CHO cells, fluorescence plate reader, dry powder, set 9, dose response (AID 623880)
Settings: DiI-HDL uptake fluorescence, 3 h; series mostly up to 35 µM

Chain of Scavenger receptor class B member 1 (Mus musculus) (Q61009 whole entry, looked up): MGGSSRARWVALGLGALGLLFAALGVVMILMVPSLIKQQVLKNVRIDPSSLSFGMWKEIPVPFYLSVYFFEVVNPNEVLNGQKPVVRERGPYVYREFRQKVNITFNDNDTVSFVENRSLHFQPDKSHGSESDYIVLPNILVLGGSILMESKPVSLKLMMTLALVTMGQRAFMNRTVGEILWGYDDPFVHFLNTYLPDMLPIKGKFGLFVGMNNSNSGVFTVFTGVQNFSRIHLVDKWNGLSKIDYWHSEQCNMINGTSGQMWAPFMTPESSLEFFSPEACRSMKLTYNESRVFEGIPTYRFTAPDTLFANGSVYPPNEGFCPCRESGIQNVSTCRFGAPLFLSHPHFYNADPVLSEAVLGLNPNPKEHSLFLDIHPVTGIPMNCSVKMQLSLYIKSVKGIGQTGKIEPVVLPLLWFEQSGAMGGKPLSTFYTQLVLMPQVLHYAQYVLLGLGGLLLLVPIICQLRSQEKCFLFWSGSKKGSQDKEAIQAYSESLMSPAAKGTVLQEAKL

Cc1ccc(OCc2cc(C(=O)N3CCCC(O)C3)no2)cn1 (stereo unspecified)
outcome: inactive
